KKLEB tox: reduces viability of KKLEB cystic fibrosis airway cells. KKLEB CF airway cells viability, ATPlite luminescence, overnight; hits give low values; cells stimulated with P. aeruginosa culture filtrate. activity change (cytotoxicity), % at 5 µM. actives 0.36% (n = 360,000);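 active = corrected activity change at or below -50% at 5 µM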
Peg3 promoter: inhibitors of Peg3 promoter; inhibition, % at 20 µM; actives 1.7% (n = 360,000); AID 588405; HeLa PEG-Prom luciferase reporter, luminescence, overnight;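 active = inhibition of at least 50% at 20 µM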
CF NFkB block: inhibitors of cystic fibrosis induced NF-kB; KKLEB NF-kB-GFP reporter, PAF-induced, GFP fluorescence overnight; AID 588850; inhibition, % at 5 µM; actives 0.86% (n = 360,000);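 active = at least 50% inhibition at 5 µM, scaled per plate between neutral and stimulator controls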;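 note: PAF is a Pseudomonas aeruginosa culture filtrate used as stimulus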
C8 TRAIL sens: caspase-8 TRAIL sensitization | actives 1% (n = 360,000) | NB7+C8 cells + TRAIL, ATPlite viability luminescence | AID 624354 | inhibition (viability loss, TRAIL sensitization), % at 10 µM;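 active = compounds causing at least 50% loss of cell viability in the single-dose screen, relative to plate controls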
HIF-2a block: inhibitors of HIF-2a. 786-0 RCC cells HIF-2a reporter, luciferase luminescence, overnight. inhibition, % at 18.8 µM. actives 0.72% (n = 360,000);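 active = inhibition of the luminescence signal of 40% or more relative to plate controls, in a single-dose primary screen at 18.75 µM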
PPC-1+TRAIL kill: compounds killing PPC-1 cancer cells with TRAIL present (potentiator screen, no TRAIL-free arm); PPC-1 cells + TRAIL, ATPLite viability luminescence; cell killing (% activity), % at 4 µM or 5 µM; actives 0.41% (n = 220,000); AID 1443;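 active = cell killing above 50% in the first pass at 4 µM, then a duplicate retest at 5 µM averaging 50% or more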
Of the large screens only hits and unclear results are named; the others gave an inactive call. The list is not random: actives were taken first. Their share in the collection is about 3.1%.

Cc1cc2ccccn2c1C(=O)c1cccc([N+](=O)[O-])c1	none
COc1cc(/C=N/NC(=O)c2nnn(-c3nonc3N)c2C)ccc1OCc1ccc(Cl)cc1	C8 TRAIL sens 56 (no result: PPC-1+TRAIL kill)
CC1CCN(Cc2c(C(=O)N/N=C/c3cc(Cl)ccc3O)nnn2-c2nonc2N)CC1	Peg3 promoter 76 (no result: PPC-1+TRAIL kill)
Cc1nc2ccccc2c(N)c1C(=O)/C=C/c1ccccc1	Peg3 promoter 72 (no result: PPC-1+TRAIL kill)
CC1=CC(C)(C)N=C(Nc2nc(C)c3cc(C)cc(C)c3n2)N1	Peg3 promoter 61
Cc1cc(C)nc(NC(=O)/C=C/c2ccccc2Cl)n1	none
Cc1ccc2c(C)nc(Nc3nc(CSc4nnnn4-c4ccccc4)cc(=O)[nH]3)nc2c1	Peg3 promoter 53
C/C(=N\NC(=O)c1c(Cl)cnn1C)c1ccc(NC(=O)c2ccc(Br)o2)cc1	none (no result: PPC-1+TRAIL kill)
CC(=O)OCC1OC(n2ccc3ccccc32)C(OC(C)=O)C(OC(C)=O)C1OC(C)=O (configuration not stated)	none
CCN1C[C@@H]2[C@@H]3C(=O)N(C)C(=O)[C@@H]3[C@](CC)(C1=O)N2C(=O)c1ccc(C)cc1	none (no result: PPC-1+TRAIL kill)
COc1cccc(CNC(=O)Cc2ccc(NC(=O)C3=C(C)OCCS3)cc2)c1	C8 TRAIL sens 56.2 (no result: PPC-1+TRAIL kill)
Cc1cc(C)n(CCCN2CCC(C(=O)Nc3cccc(-c4cccc(F)c4)c3)CC2)n1	Peg3 promoter 69 (no result: PPC-1+TRAIL kill)
O=c1c2cc(NC(=S)NCCCN3CCC(Cc4ccccc4)CC3)ccc2nc2n1CCCCC2	Peg3 promoter 94.0
O=C(NC1CCCCC1)C(c1ccc(F)cc1)N(Cc1ccccc1)C(=O)CN1C(=O)c2ccccc2S1(=O)=O (configuration not stated)	Peg3 promoter 68
COc1cccc(NC(=O)Nc2ccc3nc(C)c(C)nc3c2)c1	none (no result: PPC-1+TRAIL kill)
Clc1ccc(-n2nnnc2Sc2ncnc3sccc23)cc1	Peg3 promoter 108, CF NFkB block 83, HIF-2a block 93 (no result: PPC-1+TRAIL kill)
COCCn1c(C)cc(C(=O)COC(=O)c2ccc(Cl)c(S(N)(=O)=O)c2)c1C	C8 TRAIL sens 62 (no result: PPC-1+TRAIL kill)
Cc1cc(C)nc(NC(=S)NC(=O)c2ccccc2F)n1	none (no result: PPC-1+TRAIL kill)
Oc1c(C(Nc2nccs2)c2ccc(C(F)(F)F)cc2)ccc2cccnc12 (configuration not stated)	Peg3 promoter 68, HIF-2a block 87
N#Cc1c2ccc(OCC(=O)NCc3ccco3)cc2n2ccccc12	none (no result: PPC-1+TRAIL kill)
Cc1ccccc1-n1nnnc1SCC(=O)NCC1(N2CCOCC2)CCCCC1	none (no result: PPC-1+TRAIL kill)
COc1cccc(Nc2nc(C(C)N)cs2)n1 (configuration not stated)	none (no result: PPC-1+TRAIL kill)
O=C(Nc1ccncc1NC(=O)c1cccc([N+](=O)[O-])c1)c1cccc([N+](=O)[O-])c1	Peg3 promoter 58.1
O=C1C(Cl)=C(N2CCN(c3ccccc3[N+](=O)[O-])CC2)C(=O)c2ccccc21	Peg3 promoter 100.5
CC(=O)c1ccc(N(C(=O)CNC(=O)c2cccs2)C(C(=O)NCC2CCCO2)c2ccccc2)cc1 (configuration not stated)	Peg3 promoter 94 (no result: PPC-1+TRAIL kill)
CCN(CCNCC(O)COCc1ccc(Cl)cc1)c1cccc(C)c1 (configuration not stated)	Peg3 promoter 103.2
CN(C)CCCN(C(=O)c1ccc(S(=O)(=O)N(C)C)cc1)c1nc2cc3c(cc2s1)OCO3	none
COc1cccc(-n2c(SCC(N)=O)nc3c([nH]c4ccccc43)c2=O)c1	none
Cc1cccc(NC(=O)/C(C#N)=C/c2cn(CC(=O)NCc3ccco3)c3ccccc23)c1	KKLEB tox -63, Peg3 promoter 60, CF NFkB block 60
Cc1cccc(OC(=O)Nc2ccc(C(=O)O)c(O)c2)c1	none (no result: PPC-1+TRAIL kill)
OC[C@H]1O[C@@H](n2cnc3c(Nc4ccccc4)ncnc32)[C@H](O)[C@@H]1O	none
CC(C)(C)c1ccc(/C=C/C(=O)NC2=NCCS2)cc1	C8 TRAIL sens 52
CCC1CCCCN1CCCNC(=O)c1cn(CC)c2ccc(S(=O)(=O)N3CCc4ccccc4C3)cc2c1=O (configuration not stated)	Peg3 promoter 76.7
O=C(NCCCO)C(=O)Nc1cc2c3c(c1)CCN3C(=O)CC2	none (no result: PPC-1+TRAIL kill)
O=C(Nc1ccccc1)c1nc[nH]c1C(=O)NCCNC(=O)c1[nH]cnc1C(=O)Nc1ccccc1	CF NFkB block 66.5 (no result: PPC-1+TRAIL kill)
CCOC(=O)C1(C(=O)OCC)C(C)CC(=O)N1c1ccccc1OC (configuration not stated)	none (no result: PPC-1+TRAIL kill)
COc1cc(C2Nc3ccccc3C(=O)N2c2ccccc2OC)ccc1O (configuration not stated)	none
CC(=O)C[C@H](O)CC(=O)[C@@H]1OC(=O)CCCCCCc2ccccc21	none (no result: PPC-1+TRAIL kill)
COc1cc(SC)ccc1C(=O)Nc1cc(C)c(OCC(=O)N2CCOCC2)c(C)c1	none (no result: PPC-1+TRAIL kill)
COc1cc(SC)ccc1C(=O)Nc1ccc(OCC(=O)N2CCOCC2)cc1	C8 TRAIL sens 86 (no result: PPC-1+TRAIL kill)
O=C1NC2c3c(Cl)sc(Cl)c3C(=O)C2O1 (configuration not stated)	Peg3 promoter 68 (no result: PPC-1+TRAIL kill)
O=C1N[C@@H](c2ccccc2)COC(=O)[C@@H](Cc2ccc(F)cc2)CC/C=C/C[C@@H]1CC(=O)N(CCO)Cc1ccccc1	none (no result: PPC-1+TRAIL kill)
CC(C)(C)c1ccc(OCCCCCCN2CCNCC2)cc1	Peg3 promoter 64 (no result: PPC-1+TRAIL kill)
CC1(C)OC(=O)C2=C(C[C@@H](CCOCc3ccccc3)O[C@@H]2c2ccc(F)cc2)O1	none (no result: KKLEB tox, Peg3 promoter, CF NFkB block, PPC-1+TRAIL kill)
N#Cc1c2ccc(O)cc2n2ccccc12	CF NFkB block 71
Cc1cc(C)c2c(=O)n3c(nc2c1)C(Cc1ccc(O)cc1)NC(=O)c1cc2ccccc2cc1-3 (configuration not stated)	Peg3 promoter 67 (no result: PPC-1+TRAIL kill)
O=C(Nc1ccccc1)Nc1cc(Cl)cc(Cl)c1	none
CC1Cc2ccccc2N1C(=O)CCS(=O)(=O)c1ccc2c(c1)NC(=O)CS2 (configuration not stated)	none (no result: PPC-1+TRAIL kill)
Cc1ccc(-n2nc3c(N4CCC(C(=O)NCc5ccc(C)o5)CC4)nnc(C)c3c2C)cc1	none (no result: PPC-1+TRAIL kill)
CC(CC(=O)c1ccccc1)=NCC(O)CN=C(C)CC(=O)c1ccccc1 (configuration not stated)	none (no result: PPC-1+TRAIL kill)
CCCCCCCOC(=O)C[N+](C)(C)CCOC1CC2CCC1(C)C2(C)C (configuration not stated)	Peg3 promoter 99
CCC(=O)NC(c1cccc([N+](=O)[O-])c1)c1c(OC(C)=O)ccc2ccccc12 (configuration not stated)	none
Cn1ncc2c(N3CCN(c4ccc(Cl)c(Cl)c4)CC3)ncnc21	Peg3 promoter 100
CC1CCN(CCCCOc2ccc(C(C)(C)C)cc2)CC1	none (no result: PPC-1+TRAIL kill)
CCN(CC)C(=O)c1ccc2c3c(cccc13)C(=O)N(CCc1ccc(OC)c(OC)c1)C2=O	Peg3 promoter 60
COc1ccc(CN2C(=NC(=O)CCc3ccccc3)SC3CS(=O)(=O)CC32)cc1 (configuration not stated)	none (no result: PPC-1+TRAIL kill)
O=C(NCCCc1ccc(F)cc1)C1CCC(=O)N(CCN2CCOCC2)C1 (configuration not stated)	none (no result: PPC-1+TRAIL kill)

Screening data as filed in PubChem.
